Among all 320,000 compounds or so, about 480 (0.15%) were called active. Not shown: some 1% with an inconclusive outcome. The entries come from a sample that favours actives as a whole. A number with no mark means an inactive call. Cut-off read from the data, not from the text of the source: active = inhibition above about 26% (passing the limit was not always enough); inconclusive = no clear call, values can overlap the other calls.

One may read the inhibition as the change of the read-out against control, counted positive when it falls.

This experiment deals with Histone deacetylase 3 (Homo sapiens) (UniProt O15379). Put plainly: HDAC3 deacetylase inhibitors, primary screen, biochemical, fluorescence, cell-free homogeneous (AID 2718). The conditions noted are these: recombinant HDAC3, fluorogenic peptide/trypsin coupled, at 8.3 µM, active compounds read high.
Histone deacetylase 3 (Homo sapiens), sequence (O15379 whole entry, looked up): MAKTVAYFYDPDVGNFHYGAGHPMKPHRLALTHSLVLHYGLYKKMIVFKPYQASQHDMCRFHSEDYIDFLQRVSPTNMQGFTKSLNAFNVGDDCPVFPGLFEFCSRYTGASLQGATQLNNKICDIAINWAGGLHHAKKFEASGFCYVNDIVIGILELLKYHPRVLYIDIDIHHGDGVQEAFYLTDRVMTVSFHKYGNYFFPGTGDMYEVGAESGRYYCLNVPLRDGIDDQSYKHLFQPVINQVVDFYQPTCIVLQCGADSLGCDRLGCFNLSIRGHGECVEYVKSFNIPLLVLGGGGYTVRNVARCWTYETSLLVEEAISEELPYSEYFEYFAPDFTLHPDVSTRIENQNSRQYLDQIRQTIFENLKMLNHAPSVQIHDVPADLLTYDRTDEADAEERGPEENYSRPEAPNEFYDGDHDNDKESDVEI
Take `COc1ccc(NC(=O)N(C)C[C@H]2Oc3ccc(NC(=O)C4CC4)cc3C(=O)N([C@H](C)CO)C[C@@H]2C)cc1`: the inhibition is 2.07%. Take `CN(c1ccccc1)S(=O)(=O)c1cc(C(=O)N2CCN(c3ncccn3)CC2)ccc1Cl`: the inhibition is 5.51%. On to `C=CCC[C@@H](Cc1ccc(F)cc1)C(=O)O[C@H](CNC(=O)[C@H](CC=C)CC(=O)N(CCO)Cc1ccccc1)c1ccccc1`, for which the inhibition was 48.4% (active).

Take `COc1cc(OC)c(NC(=O)C2CCCN2C(=O)OCc2ccccc2)cc1Cl` (stereo not given): the inhibition was 2.9%. Regarding `COc1cc(NC(=O)c2[nH]cnc2C(N)=O)cc(C(=O)Nc2cccc(C(F)(F)F)c2)c1`, the inhibition was -8.89%. As to `CCN(CC)CCN(C(=O)c1cccc([N+](=O)[O-])c1)c1nc2ccc(OC)cc2s1`, the inhibition is -1.73%.

For `COc1ccccc1C(=O)NCC(=O)OCC(=O)NNC(=O)c1ccc(Br)cc1`, the inhibition was -9.69%.

Take `O=C(COc1ccc(F)cc1Br)NCC1COc2ccccc2O1` (stereo not given): the inhibition was -3.53%. With `COC(=O)[C@]1(CC(C)C)N[C@H](c2ccc(SC3CCCCC3)cc2)[C@@H]2C(=O)N(C)C(=O)[C@@H]21` the figure was 16%; with `CCN(CC)S(=O)(=O)c1ccc2c3c(cccc13)C(=O)S2`, 3.45%. With `CC(=O)Nc1ccc(S(=O)(=O)NCCC(=O)N2CCN(c3ccccc3Cl)CC2)cc1`, the inhibition was -4.42%. Next, `NC[C@H](Cc1ccccc1)NCCc1cc(C(F)(F)F)cc(C(F)(F)F)c1`: 3.54%. As to `CN1C(=O)[C@H]2[C@@H](/C=C/c3ccccc3)N3C(=O)CN(Cc4ccc(-c5ccccc5)cc4)C(=O)[C@@]3(C)[C@H]2C1=O`, the inhibition was 6.83%.

In the case of `COc1ccc(-c2c(-c3cc(OC)cc(OC)c3)n(C)c3ccc(-c4ccn[nH]4)cc23)cc1`, the inhibition is -1.8%.

In the case of `CC(C)(C)NC(=O)NC(=O)COC(=O)C1c2ccccc2Oc2ccccc21`, the inhibition was -4.96%. As for `C[C@H]1CN([C@@H](C)CO)C(=O)Cc2cc(NS(C)(=O)=O)ccc2O[C@@H]1CN(C)CC1CC1`, the inhibition is -7.37%. Take `COC(=O)c1nc(NC(=O)c2ccccc2)n[nH]1`: the inhibition was 58.7% (active).

Consider `CSCCC(NC(=O)c1ccco1)C(=O)NCCc1ccc(F)cc1` (stereo not given), for which the inhibition was -4.83%. Consider `CN1CCN(S(=O)(=O)c2cccc(C(=O)O)c2)CC1`, for which the inhibition is -5.01%. For `Cc1ccc(S(=O)(=O)NCCNC(C)c2ccc(Br)cc2)cc1` (stereo not given), the inhibition was 6.4%. On to `O=C(C1=C[C@H](c2ccc(C(F)(F)F)cc2)C[C@H](OCc2ccc(CO)cc2)O1)N1CCN(Cc2ccccc2)CC1`, for which the inhibition was 33.5% (active).

With `CC1CN(C(=O)c2ccc([N+](=O)[O-])s2)CC(C)O1` (stereo not given), the inhibition was -3.39%. Regarding `Nn1c(SCC(=O)NC2CCCc3ccccc32)nnc1C1CC1` (stereo not given), the inhibition was 2.63%. `Cc1c(CCO)c(=O)[nH]n1C(=O)c1c(F)cccc1F`: the inhibition was -6.64%.

`Cc1ccc(C(=O)NNC(=O)CSc2nnc3ccccn23)cc1`: the inhibition is -19.4%. Next, `CCOc1cc(C(C(=O)NCC2CCCO2)N(C(=O)Cn2nnc3ccccc32)c2cccc(OC)c2)ccc1O` (stereo not given): -5.33%; `Cc1ccsc1C(=O)NNC(=O)COc1ccc(Br)cc1`: -2.82%. On to `O=C1CCCC(O)=C1N=Nc1ccc2ncsc2c1`, for which the inhibition is -0.0778%.

Take `C=C(C)COc1ccc(-c2n[nH]c(C)c2-c2ccccc2)c(O)c1`: the inhibition was 28.9% (active). With `CC(C)n1cnc2c(NCc3ccccc3)cc(N[C@@H](CO)Cc3ccccc3)cc21`, the inhibition was 11.4%. `O=C1N[C@@H](c2ccccc2)COC(=O)[C@H](Cc2ccc(F)cc2)C/C=C\C[C@@H]1CC(=O)N(CCO)Cc1ccccc1`: the inhibition was 8.45%. On to `COc1ccccc1NS(=O)(=O)c1ccc(C)c(C(=O)NNC(=O)c2csc(N3CCOCC3)n2)c1`, for which the inhibition is -8.84%. Next, `C[C@H](CO)N1C[C@H](C)[C@@H](CN(C)C(=O)Nc2ccc3c(c2)OCO3)Oc2c(cccc2N(C)C)C1=O`: -8.66%. With `CCC(CO)Oc1cc(NC(=O)c2cccc(F)c2)c2ncn(C(C)C)c2c1` (stereo not given), the inhibition is -0.176%. For the compound `CC1COC2C(O1)N(S(C)(=O)=O)CCN2S(C)(=O)=O` (stereo not given), the inhibition is -8.42%. In the case of `CCOc1cc2c(cc1OCC)C(C(=O)O)C(c1ccc(OC)c(O)c1)N(C)C2=O` (stereo not given), the inhibition was -1.3%. For `CCCCN(C(=O)C1CCC1)c1c(N)n(Cc2ccccc2)c(=O)[nH]c1=O`, the inhibition is -3.39%. With `COc1cccc(NC(=O)C2c3cc(OC)c(OC)cc3C(=O)N(C)C2c2cccnc2)c1` (stereo not given), the inhibition was 35.6% (active). `COc1ccc(-c2n[nH]c(C)c2-c2ccccc2OC)c(O)c1`: the inhibition is -1.09%. As for `O=C(NCc1ccc2c(c1)OCO2)c1c(-c2ccsc2)sc2ccccc12`, the inhibition was 4.88%. On to `Nc1ccc(N=Nc2ccccc2Cl)c(N)n1`, for which the inhibition is 14.3%. With `Cc1ccccc1N/C(SCc1ccc(Cl)cc1)=C(/C#N)C(N)=O`, the inhibition is 15.5%.

In the case of `Clc1ccc2nc(CSc3ccccc3)cn2c1`, the inhibition is 10.1%. `COc1cc(/C=C/C(=O)OCC(=O)c2ccccc2)cc(OC)c1OC`: the inhibition was -7.7%. As to `Cc1ccc(NC(=O)C2CC2)cc1S(=O)(=O)N1CCOCC1`, the inhibition was 1.59%.

With `O=C(COC(=O)c1cccnc1Cl)NC12CC3CC(CC(C3)C1)C2`, the inhibition was -0.423%. Regarding `CSc1cccc(NC(=S)N(C(C)C)C(C)c2ccccn2)c1` (stereo not given), the inhibition was -0.0363%. For the compound `COc1cc(OC)cc(C(=O)NCC(=O)OCC(=O)NC(C)CCc2ccccc2)c1` (stereo not given), the inhibition is -5.18%.

On to `CCOC(=O)c1ccc(N2C(=O)CC(N(C)Cc3ccccc3)C2=O)cc1` (stereo not given), for which the inhibition was -1.1%. As for `COc1ccc(S(=O)(=O)N(C)C[C@@H]2Oc3ccc(NC(=O)Nc4c(C)noc4C)cc3C(=O)N([C@H](C)CO)C[C@@H]2C)cc1`, the inhibition is -1.76%. Turning to `Fc1cnc(N2CCOCC2)nc1NCc1ccccc1`, the inhibition is -0.33%. Take `CCCc1cc(=O)[nH]c(SCC(=O)Nc2ccc(S(=O)(=O)N3CCCC3)cc2)n1`: the inhibition was 4.11%. For the compound `C=CC[C@@H](CC(=O)N[C@H](CO)Cc1ccccc1)C(=O)N[C@@H](COC(=O)[C@@H](CC=C)Cc1ccc(F)cc1)Cc1c[nH]c2ccccc12`, the inhibition is 0.653%.

On to `C#CCOCCOCCOCCNc1nc(N2CCN(C(=O)CCCCCCCCCCNC(=O)[C@H]([C@@H](C)CC)n3cc(CCCCN=C(N)N)nn3)CC2)nc(N2CCN(C(=O)CCCCCCCCCCNC(=O)[C@H](CO)n3cc(CCCSC)nn3)CC2)n1`, for which the inhibition was 65% (active).

Regarding `CC(=O)c1cccc(OCC(=O)OCC(=O)Nc2cc(S(=O)(=O)N3CCCCC3)ccc2C)c1`, the inhibition is 0.557%.

As for `COc1ccc(NC(=O)CNC(=O)Cn2ccc3ccccc3c2=O)c(OC)c1`, the inhibition was -0.211%.

For the compound `CCN(C(=O)CSc1nnnn1-c1ccc(OC)cc1)C1CCS(=O)(=O)C1` (stereo not given), the inhibition was -1.21%. Regarding `COc1ccc(C(=O)n2nc(-c3ccc(Cl)cc3)nc2N)cc1OC`, the inhibition is 13.1%. With `Cc1ccc(NC(=O)CN(C)C(=O)c2ccc(Cl)c(S(=O)(=O)NCc3ccco3)c2)cc1`, the inhibition was 1.2%. For the compound `C=CC[C@@H](CC(=O)N[C@@H](CO)Cc1ccccc1)C(=O)NCCOC(=O)[C@@H](CC=C)CC(=O)OC(C)(C)C`, the inhibition was 0.71%.

Turning to `CCOC(=O)Cn1c(-c2cccnc2Cl)nc2ccccc21`, the inhibition is 2.13%. Next, `COc1cc(OC)cc(-c2cc3ccc(F)cc3cn2)c1`: 5.76%; `CC(=O)c1ccc(NC(=O)CSc2nc3ccccc3c(=O)n2CCCN2CCOCC2)cc1`: 12.2%.

With `COC(=O)c1nc(NC(=O)c2ccc(Cl)cc2)n[nH]1`, the inhibition was 7.09%. Consider `CC(OC(=O)c1cc2ccccc2[nH]1)C(=O)N(C)c1ccccc1` (stereo not given), for which the inhibition is -8.32%. With `CCOC(=O)C1CCN(CC(=O)Nc2ccc(OC)c(S(=O)(=O)N3CCCCC3)c2)CC1` the figure was 4.01%; with `COc1ccc(S(=O)(=O)N(C)C[C@H]2Oc3c(NC(=O)Nc4ccc5c(c4)OCO5)cccc3C(=O)N([C@H](C)CO)C[C@@H]2C)cc1`, 0.282%.

Take `O=C(CNC(=O)c1ccccc1F)OCC(=O)c1c[nH]c2ccccc12`: the inhibition is 1.43%.

Regarding `COc1ccc(C(=O)n2nc(C)c(Br)c2C)cc1OC`, the inhibition is 38.4% (active).

In the case of `O=C(COC(=O)CCCNC(=O)c1ccc(Cl)cc1)Nc1cc(Cl)ccc1Cl`, the inhibition is -2.2%. As to `Cc1nc(CC(=O)NNS(=O)(=O)c2ccc(F)c(Cl)c2)cs1`, the inhibition was -5.91%. As to `CC(=O)c1nn(-c2ccc(C)cc2)cc1C(=O)c1cccc(Br)c1`, the inhibition was 7.63%.

Consider `CCOC(=O)C1CCN(CCC(=O)Nc2cccc(C)c2)CC1`, for which the inhibition was 1.84%. In the case of `CCCCn1c(N)c(N(CCOC)C(=O)COc2c(C)cccc2C)c(=O)[nH]c1=O`, the inhibition is -1.76%.

Take `O=C(Nc1ccccc1)O/N=C1/CCCc2occc21`: the inhibition was -0.26%. `Cc1[nH]c2ccccc2c1SCC(=O)Nc1nccs1`: the inhibition was -0.0176%. With `CC(C)(C)OC(=O)C[C@@H]1C/C=C\C[C@@H](CC(=O)N[C@H](CO)Cc2ccccc2)C(=O)NC[C@@H](c2ccccc2)OC1=O` the figure was -3.9%; with `COc1ccc2nc3n(c(=O)c2c1)-c1cc(C)ccc1C(=O)NC3Cc1ccc(O)cc1` (stereo not given), 4.49%; with `CCCCCCCCCCOC(=O)Cn1c(COc2cccc(OC)c2)[n+](C)c2ccccc21`, 17.1%. For the compound `COc1ccccc1-c1sc2ccccc2c1C#CC1(O)CCCCC1`, the inhibition was 14.4%. For the compound `C=CC[C@H](CC(=O)N(CCO)Cc1ccccc1)C(=O)N[C@@H](COC(=O)[C@@H](CC=C)Cc1ccc(F)cc1)Cc1ccccc1`, the inhibition was 40.9% (active). Turning to `O=C(O)C1C2C=CC(O2)C1C(=O)NCCc1cccc(Cl)c1` (stereo not given), the inhibition was -6.57%. With `CC(C)(C)OC(=O)C[C@@H]1C/C=C\C[C@H](CC(=O)N[C@@H](CO)Cc2ccccc2)C(=O)N[C@H](Cc2ccccc2)COC1=O` the figure was -0.452%; with `Cc1ccc(C)c(S(=O)(=O)N2CCN(c3ncnc4sccc34)CC2)c1`, 8.6%. Next, `COc1cc(OC)cc(-c2c(C#Cc3ccsc3)c3cc(-c4ccc(SC)cc4)ccc3n2C)c1`: -8.45%; `CCCCOc1ccc(N(CC(=O)NCC2CCCO2)C(=O)CCC(=O)Nc2cc(C)ccn2)cc1` (stereo not given): 1.38%; `O=C(Nc1cc(S(=O)(=O)Nc2ccc(Cl)cc2)ccc1O)c1ccc(F)cc1F`: 8.91%. Regarding `COc1ccc2nc3n(c(=O)c2c1)-c1ccc(Cl)cc1C(=O)NC3Cc1ccccc1` (stereo not given), the inhibition was -1.2%.

In the case of `O=C(NCc1ccccc1)C1=C[C@@H](c2ccc(C(F)(F)F)cc2)C[C@@H](OCc2ccc(CO)cc2)O1`, the inhibition was 21.1%.

Take `N=c1c2c3c(sc2ncn1N)CCCCC3`: the inhibition is -7.57%. Next, `Cc1nn(C)c(C)c1CN(C(=O)CCc1nnc(Cc2c[nH]c3ccccc23)o1)C(C)C`: -1.72%; `N=c1c2c3c(sc2ncn1N)CCCC3`: 9.19%. With `CCOC(=O)C1Cn2c(nc3c(c2=O)C(C)(CC)Cc2ccccc2-3)S1` (stereo not given), the inhibition is -2.26%. As to `COCCNC(=O)CCCN1C(=O)c2ccccc2Sc2ncccc21`, the inhibition is 2.45%.

As to `C#CCOCCOCCOCCNc1nc(N2CCN(C(=O)CCCCCCCCCCNC(=O)Cn3cc(CCCCCN)nn3)CC2)nc(N2CCN(C(=O)CCCCCCCCCCNC(=O)[C@H](CO)n3cc(CCCSC)nn3)CC2)n1`, the inhibition is 22.2%. Consider `COc1cc(C2CC(=O)N3CN(Cc4ccccc4)CSC3=C2C#N)ccc1OCc1ccccc1` (stereo not given), for which the inhibition is 33.1% (active). On to `O=C(N/N=C\c1ccc(-c2ccc(Cl)c(Cl)c2)o1)C(=O)N1CCCC1`, for which the inhibition is -2.85%.

As for `O=C(N=C1SC2CS(=O)(=O)CC2N1c1ccccc1)c1ccccc1` (stereo not given), the inhibition was 3.67%.

Consider `C=CCC[C@H](Cc1ccc(F)cc1)C(=O)OC[C@@H](Cc1c[nH]c2ccccc12)NC(=O)[C@H](CC=C)CC(=O)N[C@H](CO)Cc1ccccc1`, for which the inhibition is 6.12%. Take `COc1ccc(CCNC(=O)CN2C(=O)COc3ccc(S(=O)(=O)N4CCCC4)cc32)cc1OC`: the inhibition was -4.05%.

Values taken from PubChem BioAssay AID2718 (Broad Institute, 2010).
